Compound activity deposited in PubChem BioAssay by several laboratories.
HSP90 refold inh – HSP90 refolding inhibition in rabbit reticulocyte lysate | 290,000 compounds, 0.91% hits | inhibition, % at 5.6 µM | AID 1789 | luciferase refolding luminescence, 3 h;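 active means inhibition above the screen-wide mean plus 3 SD, computed separately per campaign, cut at about 16% in these data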;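 further: 0% = DMSO wells and 100% = 60 µM geldanamycin wells; inhibitors lower the luminescence because luciferase stays unfolded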
LGR2 antag – inhibitors of bursicon-induced Drosophila LGR2 receptor cAMP signaling; HEK293 LGR2, CRE-luciferase, bursicon-stimulated, 4 h; inhibition, % at 9.99 µM; 380,000 compounds, 0.35% hits; AID 720647;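 active means drop in luminescence signal, shown as inhibition above about 50% in the replicate tests, limit read from the data, passing the limit was not always enough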;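 further: agonist challenge used bursicon conditioned medium at about half maximal strength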
Peg3 promoter – reduces Peg3 promoter-driven luciferase expression in HeLa. HeLa PEG-Prom luciferase reporter, luminescence, overnight. AID 588405. 360,000 compounds, 1.7% hits. inhibition, % at 20 µM;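 active means inhibition of at least 50% at 20 µM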
CF NFkB block – cystic fibrosis NF-kB activation inhibition; 360,000 compounds, 0.86% hits; KKLEB NF-kB-GFP reporter, PAF-induced, GFP fluorescence overnight; inhibition, % at 5 µM;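 active means at least 50% inhibition at 5 µM, scaled per plate between neutral and stimulator controls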;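 further: PAF is a Pseudomonas aeruginosa culture filtrate used as stimulus; plate controls were PAF-stimulated DMSO wells for no effect and unstimulated DMSO wells for full effect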
KKLEB cytotox – CF airway cell cytotoxicity counter-screen. AID 602141. KKLEB CF airway cells viability, ATPlite luminescence, overnight; hits give low values; cells stimulated with P. aeruginosa culture filtrate. 360,000 compounds, 0.36% hits. activity change (cytotoxicity), % at 5 µM;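 active means corrected activity change at or below -50% at 5 µM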
Mdm2-MdmX inh – inhibitors of human Mdm2/MdmX interaction | 330,000 compounds, 3% hits | inhibition, % at 8 µM | O15151+Q00987 | AID 485346 | SaOS-2 split-luciferase Mdm2/MdmX complementation, luminescence;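 active means inhibition of at least 50% at 8 µM in the primary screen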
Target sequence (O15151 whole entry, looked up): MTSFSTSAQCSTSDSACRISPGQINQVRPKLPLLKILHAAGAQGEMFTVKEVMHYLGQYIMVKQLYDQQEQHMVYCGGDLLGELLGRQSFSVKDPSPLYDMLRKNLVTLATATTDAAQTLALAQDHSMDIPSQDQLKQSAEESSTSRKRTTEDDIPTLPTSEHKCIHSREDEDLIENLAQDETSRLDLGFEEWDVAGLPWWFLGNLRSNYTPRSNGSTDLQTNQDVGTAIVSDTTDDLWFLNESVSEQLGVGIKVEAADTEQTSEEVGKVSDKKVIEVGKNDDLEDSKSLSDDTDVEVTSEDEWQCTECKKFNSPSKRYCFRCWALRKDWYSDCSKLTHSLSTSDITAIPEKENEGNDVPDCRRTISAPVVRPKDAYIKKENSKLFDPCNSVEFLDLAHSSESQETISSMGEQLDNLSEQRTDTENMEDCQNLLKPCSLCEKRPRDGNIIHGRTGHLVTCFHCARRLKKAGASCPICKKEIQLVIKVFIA
Target sequence (Q00987 whole entry, looked up): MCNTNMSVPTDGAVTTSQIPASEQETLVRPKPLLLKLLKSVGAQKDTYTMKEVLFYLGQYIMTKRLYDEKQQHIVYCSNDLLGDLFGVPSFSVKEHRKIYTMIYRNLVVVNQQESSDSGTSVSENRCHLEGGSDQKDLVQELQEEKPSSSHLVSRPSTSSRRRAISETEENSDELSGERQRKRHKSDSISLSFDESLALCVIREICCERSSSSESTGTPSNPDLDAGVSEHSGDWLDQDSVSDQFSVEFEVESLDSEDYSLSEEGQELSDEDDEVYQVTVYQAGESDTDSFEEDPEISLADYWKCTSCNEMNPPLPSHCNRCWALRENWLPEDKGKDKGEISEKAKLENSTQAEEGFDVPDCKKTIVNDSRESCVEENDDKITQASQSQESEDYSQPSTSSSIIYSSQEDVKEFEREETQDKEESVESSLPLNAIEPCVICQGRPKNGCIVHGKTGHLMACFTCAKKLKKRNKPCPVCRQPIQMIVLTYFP
Mdm2 MdmX conf – confirmation of human Mdm2/MdmX interaction inhibitors | shares compounds with Mdm2-MdmX inh | Mdm2-MdmX binding, luminescent assay | inhibition, % at 8 µM | 10,000 compounds, 55% hits; in the data active means inhibition above about 40%
FLuc counter – counter-screen for Mdm2/MdmX inhibitors: full-length luciferase; SaOS-2 full-length luciferase counterscreen, luminescence; shares compounds with Mdm2-MdmX inh; inhibition, % at 8 µM; 6,200 compounds, 77% hits;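 active means mean inhibition at 8 µM reaching about 37%, which flags the compound as non-specific, limit read from the data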;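 further: p53-null SaOS-2 cells with luciferase driven by a doxycycline-inducible promoter; compound on cells about two nights before reading with doxycycline added after day one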
An asterisk follows results filed as active; / = not tested or not shown. A selection: hits, their analogues and other compounds. The true share with any hit is near 3.6%.

SMILES | HSP90 refold inh | LGR2 antag | Peg3 promoter | CF NFkB block | KKLEB cytotox | Mdm2-MdmX inh | Mdm2 MdmX conf | FLuc counter
CCOC(=O)C1(Nc2nccs2)Sc2ccccc2NC1=O (stereo not drawn) | -3.4 | / | 23.4 | 13.9 | -0.6 | 56.7* | 62.0* | 58.0*
N#Cc1ccc(-c2ccc3c(c2)[C@@H]2[C@@H](CCN2C(=O)C2CC2)[C@@H](CO)N3)cc1 | / | -4.8 | / | / | / | / | / | /
C=C1C(=O)O[C@H]2[C@H]1[C@@H](O)CC(=C)[C@@H]1CC(=O)[C@@H](C)[C@H]21 | 3.8 | / | 36.2 | 85.3* | 11.0 | 60.8* | 15.1 | /
Cc1ccc(C(=O)c2cc([N+](=O)[O-])ccc2N2CCOCC2)cc1C | -3.1 | -16.9 | 39.6 | 11.5 | -20.7 | 51.4* | 61.5* | 60.4*
CCCCCC(=O)Nc1nc(C)c(-c2csc(Nc3cc(Cl)ccc3C)n2)s1 | 0.3 | -6.2 | 7.4 | 6.2 | -20.3 | 4.8 | / | /
Cc1cc(C)c(C(=O)Cn2nc(C(=O)O)c3ccccc3c2=O)cc1C | 5.9 | -50.1 | -9.7 | -0.5 | 1.5 | 18.5 | / | /
CCOC(=O)N1CCN(C(=O)c2ccc3c(=O)n(-c4ccc(OC)cc4)c(=S)[nH]c3c2)CC1 | 3.0 | / | 23.3 | 9.9 | 1.0 | 68.6* | 12.1 | /
CCOC(=O)c1ccc2ncc(C(=O)OCC)c(NCCN3CCOCC3)c2c1 | 0.1 | 1.1 | 10.3 | -10.0 | 1.1 | 16.7 | / | /
O=C(c1nn2c(C(F)(F)F)cc(-c3cccs3)nc2c1Br)N1CCCc2ccccc21 | -3.7 | 5.3 | 48.5 | 35.1 | -19.3 | 28.4 | / | /
COC(=O)C[C@@H]1CC[C@H]2[C@H](COc3ccc(NC(=O)c4cccc(OC)c4)cc3C(=O)N2C)O1 | / | -4.6 | / | / | / | / | / | /
COc1cccc(NC(=O)C[C@@H]2CC[C@H]3[C@H](COc4ccc(NC(=O)c5ccccc5F)cc4C(=O)N3C)O2)c1 | / | -19.7 | / | / | / | / | / | /
C[C@@H]1CN([C@@H](C)CO)C(=O)c2cc(N(C)C)ccc2O[C@H]1CN(C)Cc1ccncc1 | / | -19.9 | / | / | / | / | / | /
O=C(C[C@@H]1C=C[C@H](NC(=O)Nc2ccc3c(c2)OCO3)[C@@H](CO)O1)NCc1ccc(Cl)cc1 | / | 10.6 | / | / | / | / | / | /
N#C/C(=C\c1cn(CCOc2ccccc2F)c2ccccc12)C(=O)NCc1cccs1 | -2.3 | 6.6 | -2.5 | 19.6 | -14.7 | 54.5* | 21.4 | /
CCC(=O)Nc1cc(SCCO)cc([N+](=O)[O-])c1 | 5.2 | / | 11.0 | 6.1 | -5.5 | -16.6 | / | /
CCOC(=O)c1cccc(NC(=O)c2ccc(NC(=O)c3ccco3)cc2)c1 | -2.0 | -7.2 | 12.8 | -16.1 | 20.6 | 73.0* | 12.7 | /
COC(=O)c1cccc(Nc2nc(-c3cccnc3)nc3ccccc23)c1 | -2.5 | 33.0 | 42.6 | 34.4 | -11.9 | 70.3* | 43.0* | 71.7*
N#CC12COC3(CCCCC3C1(C#N)C#N)OC2=N (stereo not drawn) | 0.5 | -2.5 | -2.3 | -9.9 | -4.7 | 4.9 | / | /
CCc1ccc(NC(=O)CSc2nc3n[nH]c(C)c3c(=N)n2-c2cccc(OC)c2)cc1 | 2.2 | -9.1 | 25.2 | 28.2 | -37.1 | 65.7* | 55.8* | 61.3*
CCn1cc(C(=O)NCc2ccco2)c(=O)c2cc(S(=O)(=O)N3CCc4ccccc4C3)ccc21 | 3.9 | / | 37.0 | 0.0 | -8.3 | 23.7 | / | /
CCOC(=O)c1c(NC(=O)Cn2nc(C(=O)O)c3ccccc3c2=O)sc2c1CCC(C)C2 (stereo not drawn) | -0.2 | -19.6 | -33.0 | 36.0 | -22.3 | 6.7 | / | /
CN1[C@@H]2c3ccc(-c4ccc(F)cc4)c(=O)n3C[C@H]1[C@H](CO)[C@H]2C(=O)NC1CCCCC1 | / | -11.6 | / | / | / | / | / | /
Cc1oc(-c2ccc(Cl)cc2)nc1CN1CCC(C(=O)NCc2ccco2)CC1 | -2.2 | / | -20.0 | 10.8 | 5.7 | -1.3 | / | /
CC(=O)Nc1ccc(C(=O)CCl)cc1 | / | 5.4 | 34.3 | 1.1 | -12.1 | 67.0* | 29.4 | /
CCOC(=O)c1c(NC(=O)c2ccc(C)cc2)sc2c1CC(C)(C)NC2(C)C | -0.8 | / | / | / | / | 92.7* | 47.0* | 95.9*
SMILES | HSP90 refold inh | LGR2 antag | Peg3 promoter | CF NFkB block | KKLEB cytotox | Mdm2-MdmX inh | Mdm2 MdmX conf | FLuc counter
COc1ccc(/C=N/n2cnc3c([nH]c4ccc(F)cc43)c2=O)cc1CN1CCCC1 | 2.3 | 6.3 | 91.1* | 6.2 | 0.0 | 100.4* | 57.3* | 51.2*
C[C@@H]1CN([C@@H](C)CO)S(=O)(=O)c2ccc(C#C[C@@H](C)O)cc2O[C@H]1CN(C)C(=O)C1CCCCC1 | / | 19.7 | / | / | / | / | / | /
COc1ccc(C(=O)Nc2ccccc2C(=O)NC(C(=O)NCc2ccco2)C(C)C)cc1 (stereo not drawn) | 5.6 | -1.2 | 28.3 | -2.9 | 1.7 | 74.1* | -8.6 | /
O=C(CCCN1C(=O)/C(=C/c2cccs2)SC1=S)Nc1ccc(O)c(C(=O)O)c1 | -0.4 | / | / | / | / | / | / | /
C/C(=N\NC(=O)c1c(Br)cnn1C)c1ccc(NC(=O)c2ccc(F)cc2)cc1 | 0.5 | -35.0 | -178.7 | 11.9 | -9.6 | 67.1* | -38.0 | /
O=C(Nc1ccc2oc(-c3ccc4ccccc4c3)nc2c1)c1ccc2c(c1)OCCO2 | 2.1 | / | -14.8 | 20.3 | -16.2 | 80.1* | -2.5 | /
COc1ccc(S(=O)(=O)N2CCN(c3nc(-c4cccnc4)nc4ccccc34)CC2)cc1 | / | 7.4 | 20.8 | 9.3 | -8.0 | -22.9 | / | /
COc1cc(NC(=O)c2cccs2)ccc1NC(=O)c1cc2ccccc2o1 | 0.5 | 24.0 | 13.8 | 12.2 | -15.8 | 88.6* | 52.4* | 116.7*
COC(=O)[C@@H]1CC[C@H](C)[C@@H](c2ccc(C)cc2)N1C(=O)c1ccc(/C=N/O[C@@H](C)CN2CCCCc3nc(C)c(C)cc32)cc1 | -0.7 | / | / | / | / | 89.2* | 25.3 | /
CSc1nc(SCC(=O)NCc2ccco2)c2c3c(sc2n1)COC(C)(C)C3 | -1.2 | / | 15.9 | 13.4 | -20.1 | 50.7* | 40.8* | 67.9*
CCCC(=O)Nc1ccc2c(c1)C(=O)N(C)C[C@H](OC)[C@H](C)CN(Cc1nccs1)[C@H](C)CO2 | / | 0.2 | / | / | / | / | / | /
CCN(CC)CCNC(=O)c1ccc(NC(=O)c2ccc(COc3ccccc3)cc2)cc1 | 15.7 | 1.0 | 49.4 | -1.9 | -0.8 | 82.7* | 33.7 | /
O=C(Nc1cc(Cl)ccc1Cl)c1cc(-c2ccco2)on1 | -4.4 | 2.7 | -23.8 | -1.9 | 5.8 | 62.4* | 11.6 | /
CN(C)C(=O)C[C@@H]1C[C@H]2c3cc(NC(=O)NC4CCCCC4)ccc3O[C@H]2[C@@H](CO)O1 | / | 3.0 | / | / | / | / | / | /
